Consider 32 molecules from ChEMBL document CHEMBL3433997, “St. Jude Leishmania screening dataset” (2016).

What all share (format): functional
The target of assay [1] is Solute carrier family 2, facilitated glucose transporter member 1 (Homo sapiens) (UniProt P11166). Kind of assay: ST_JUDE_LEISH: Cytotoxicity at 2uM final concentration against transgenic Leishmania Mexicana promastigotes LmGLUT1 that are glucose transport deficient and complemented with the human glucose transporter GLUT1. Activity is measured by DNA content using SYBR green in vitro.
Sequence of Solute carrier family 2, facilitated glucose transporter member 1 (Homo sapiens) (P11166 whole entry): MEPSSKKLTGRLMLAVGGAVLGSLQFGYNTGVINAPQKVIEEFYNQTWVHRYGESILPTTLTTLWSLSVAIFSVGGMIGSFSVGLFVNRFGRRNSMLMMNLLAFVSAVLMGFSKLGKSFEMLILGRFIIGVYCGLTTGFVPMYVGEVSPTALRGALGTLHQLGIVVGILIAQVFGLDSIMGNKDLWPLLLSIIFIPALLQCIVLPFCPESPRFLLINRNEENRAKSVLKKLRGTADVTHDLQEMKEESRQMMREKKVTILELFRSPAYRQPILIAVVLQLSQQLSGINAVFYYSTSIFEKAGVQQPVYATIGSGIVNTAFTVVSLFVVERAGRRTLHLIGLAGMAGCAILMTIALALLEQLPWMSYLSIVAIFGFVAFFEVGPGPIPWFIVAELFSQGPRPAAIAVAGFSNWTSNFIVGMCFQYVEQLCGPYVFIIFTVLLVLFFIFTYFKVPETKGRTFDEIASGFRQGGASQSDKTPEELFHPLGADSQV

The target of assay [2] is Hexose transporter 1 (Plasmodium falciparum) (UniProt O97467). Kind of assay: ST_JUDE_LEISH: Cytotoxicity at 2uM final concentration against transgenic Leishmania Mexicana promastigotes LmPfHT that are glucose transport deficient and complemented with the Plasmodium falciparum hexose transporter. Activity is measured by DNA content using SYBR green in vitro.
The target of assay [3] is Glucose transporter (Leishmania mexicana) (UniProt O61059). The experiment in a line: ST_JUDE_LEISH: Cytotoxicity at 2uM final concentration against transgenic Leishmania Mexicana promastigotes LmGT2 that are glucose transport deficient and complemented with the L. Mexicana glucose transporter 2. Activity is measured by DNA content using SYBR green in vitro.

SMILES strings stand for the structures.

By inhibition is commonly meant the relative decrease from the control value, in per cent. Turning to `O=C(/C=C/c1ccc(Cl)c(Cl)c1)NCCCCCN1CCC(NC(=O)NC2CCCC2)CC1`, the inhibition in assay [1] is 1.11%; in assay [2], 1.93%; in assay [3], 0.26%.
For `COc1cc(Cc2cnc(N)nc2N)cc(OCCn2ccccc2=O)c1OC`, in that order: 2.42%, 2.33% and 1.46%.
For `Cc1ccc(NC(=S)N2CCCN(CCCCCNC(=O)/C=C/c3ccc(Cl)c(Cl)c3)CC2)cc1Cl`, in that order: -0.25%, -1.02% and 0.36%.
For `O=C1NC(c2ccccc2)C2(CCN(CC(O)COc3cccc4ncccc34)CC2)O1` (stereo unspecified) the same measures were 2.46%, 3.19% and 1.26%.
Consider `O=C(NCc1ccccc1)c1nn(CCCN2CCC(N3CCCC3)CC2)cc1-c1ccc(Cl)c(Cl)c1`, for which the values for the inhibition in assay [1], in assay [2] and in assay [3] were 4.94%, 0.77% and 0.9%, respectively.
Turning to `CCOCCCNc1nc2cc(OC)c(OC)cc2c2nc(-c3ccccc3)nn12`, the results for the inhibition in assay [1], in assay [2] and in assay [3] were 1.59%, 2.14% and -2.64%, respectively.
For `CC[C@H](NC(=O)c1c(CCCN2CCN(c3ccccc3)CC2)c(-c2ccccc2)nc2cc(O)ccc12)c1ccccc1`, in that order: 7.88%, 6.19% and 10.9%.
`Cc1cccc(C(=O)NC(NC(=S)Nc2cc(Cl)ccc2Cl)C(Cl)(Cl)Cl)c1` (stereo unspecified): the results for the inhibition in assay [1], in assay [2] and in assay [3] were -0.37%, -1.9% and -2.85%, respectively.
As to `COc1cc2nc(NC3CCN(Cc4ccccc4)CC3)nc(N)c2cc1OC`, the inhibition came out at 3.62% in assay [1], 2.22% in assay [2] and 13% in assay [3].
`Cc1ccc(Cn2ncc(N3CCC(N)CC3)c(Cl)c2=O)cc1NC(=O)Nc1ccc(-c2ccccc2)cc1`: the inhibition in assay [1] turned out to be 14.2%; in assay [2], 12.3%; in assay [3], 11.9%.
For `Cc1ccc(-c2nc3ccccc3o2)cc1NCc1cc(Cc2ccccc2)ccc1O`, in that order: -0.71%, -0.23% and -0.6%.
In the case of `COc1ccccc1CCNc1nc(C)cc(NCCC(=O)NCCOc2ccccc2)n1`, the inhibition in assay [1] stood at 5.24%; in assay [2], 7.33%; in assay [3] it was 2.01%.
For `CCNC(=O)CCc1cccc(Br)c1`, in that order: -1.73%, -1.52% and -1.62%.
For `Cc1cc(C)cc(Oc2c(C(F)(F)F)oc3c(CN4CC(C)OC(C)C4)c(O)ccc3c2=O)c1` (stereo unspecified), in that order: -0.42%, -1.36% and 1.31%.
For `O=C(Cn1c(CCc2cccc(F)c2F)cc(=O)c2cccnc21)N(CCCn1ccnc1)Cc1ccc(-c2ccc(C(F)(F)F)cc2)cc1` the same measures were 2.11%, 1.17% and 0.71%.
With `CCNc1cc(C(=O)N[C@@H](Cc2ccccc2)[C@H](O)CNC(C)(C)CC(C)(C)C)c(F)c(N2CCCCS2(=O)=O)c1`, the inhibition in assay [1] was -2.27%; in assay [2], -1.17%; in assay [3] it was -0.53%.
For `CN(Cc1cccc(O)c1)C1CCN(c2cc(NC(=O)c3ccc(F)cc3)ccn2)C1` (stereo unspecified) the same measures were 1.94%, 2.9% and 3.61%.
For `Cc1cccc2nc(-c3ccc(-c4ccc(CN5CCC(N)C5)cc4)s3)[nH]c12` (stereo unspecified) the same measures were -3.3%, 0.94% and -2.11%.
`CN1CCC(NCc2cccc(-c3ccc(S(=O)(=O)NCCc4ccccn4)c(F)c3)c2)CC1`: the inhibition was 1.22% in assay [1], 0.03% in assay [2] and 0.94% in assay [3].
Consider `COc1ccc(CNc2ncc(-c3ccsc3)c(-c3nccs3)n2)cc1OC`, for which the inhibition was 0.9% in assay [1], 0.94% in assay [2] and 2.07% in assay [3].
`CCC(=O)N[C@@H]1CN[C@@H](C#Cc2cc3c(Nc4ccc(OCc5cccc(F)c5)c(Cl)c4)ncnc3s2)C1`: the values for the inhibition in assay [1], in assay [2] and in assay [3] were 2.02%, 0.3% and 1.72%, respectively.
For `c1cc(CNC2Cc3ccccc3C2)cc(-c2cnc(N3CCNCC3)nc2)c1`, in that order: 0.76%, 2.77% and 1.2%.
For `C(=NNc1nc2ccccc2[nH]1)c1ccccc1OCc1ccccc1` the same measures were 4.25%, 6.99% and 3.06%.
For `COc1ccc(CN2CCCC(N3CC4(OC3=O)c3ccccc3-c3ccccc34)C2)c(O)c1` (stereo unspecified) the same measures were 5.47%, 4.69% and 4.18%.
With `N#Cc1cncc(-c2nc3c(N4CCC(N5CCCC5)CC4)cccc3n2CCNCc2ccccc2)c1`, the results for the inhibition in assay [1], in assay [2] and in assay [3] were 0.91%, 0.8% and 3.98%, respectively.
For `CC(C)C1=C[C@H]2C[C@]3(C4OCCO4)[C@@H]4CC[C@@H](C)[C@H]4C[C@@]2(COCc2cccc(C#N)c2)[C@]13C(=O)OC(c1ccccc1)c1ccccc1`, in that order: 4.12%, 3.24% and 2.75%.
Consider `FC(F)(F)c1ccc2[nH]c(-c3ccc(-c4cccc(CNCC5CCCO5)c4)s3)nc2c1` (stereo unspecified), for which the inhibition in assay [1] was 0.73%; in assay [2], 2.27%; in assay [3] it was 2.21%.
For `CN(C)CCC=C1c2ccccc2Sc2c(O)cc(Cl)cc21`, in that order: -0.51%, 4.06% and 1.71%.
Turning to `CCc1c(CCNCCCCCCNC(C)Cc2ccc3c(c2CC)OCO3)ccc(OC)c1OC` (stereo unspecified), the inhibition in assay [1] amounted to 4.49%; in assay [2], 3.47%; in assay [3], 1.99%.
For `COc1ccc(S(=O)(=O)N2CCC(NS(=O)(=O)c3ccc(F)cc3)CC2)cc1` the same measures were 3.51%, 2.07% and 3.69%.
For `COc1ccc(CN(C)CCOc2ccc(NC(=O)c3cccc4c(=O)c5cc(SC)ccc5[nH]c34)cc2)cc1OC` the same measures were 10.2%, 8.45% and 3.5%.
On to `C[C@H](Nc1c(Nc2ccc3[nH]ccc3c2)c(=O)c1=O)C1CCCCC1`, for which the figures for the inhibition in assay [1], in assay [2] and in assay [3] were -1.55%, 0.15% and -0.44%, respectively.
